Laboratory results taken from publication PMC5540273 (PLoS ONE, 2017).
Where two headings read alike, the source gives them in different places.

What was measured:
[1] = system: LCK; conditions: concentration: 1 μM, replicates: in singlicate; n = 1
[2] = system: LIMK1; conditions: concentration: 1 μM, replicates: in singlicate; n = 1
[3] = system: LIMK2; conditions: concentration: 1 μM, replicates: in singlicate; n = 1
[4] = system: T1, LKB1; conditions: concentration: 1 μM, replicates: in singlicate; n = 1
T1 construct: gene STK11

[5] = system: T2, LOK; conditions: concentration: 1 μM, replicates: in singlicate; n = 1
T2 construct: gene STK10

[6] = system: LRRK2; conditions: concentration: 1 μM, replicates: in singlicate; n = 1
[7] = system: LTK; conditions: concentration: 1 μM, replicates: in singlicate; n = 1
[8] = system: LYN; conditions: concentration: 1 μM, replicates: in singlicate; n = 1
[9] = system: T3, LZK; conditions: concentration: 1 μM, replicates: in singlicate; n = 1
T3 construct: gene MAP3K13

[10] = system: MAK; conditions: concentration: 1 μM, replicates: in singlicate; n = 1
[11] = system: MAP3K15; conditions: concentration: 1 μM, replicates: in singlicate; n = 1
[12] = system: MAP3K1; conditions: concentration: 1 μM, replicates: in singlicate; n = 1
[13] = system: MAP3K2; conditions: concentration: 1 μM, replicates: in singlicate; n = 1
[14] = system: MAP3K3; conditions: concentration: 1 μM, replicates: in singlicate; n = 1
[15] = system: MAP3K4; conditions: concentration: 1 μM, replicates: in singlicate; n = 1
[16] = system: MAP4K2; conditions: concentration: 1 μM, replicates: in singlicate; n = 1
[17] = system: MAP4K3; conditions: concentration: 1 μM, replicates: in singlicate; n = 1
[18] = system: MAP4K4; conditions: concentration: 1 μM, replicates: in singlicate; n = 1
[19] = system: MAP4K5; conditions: concentration: 1 μM, replicates: in singlicate; n = 1
[20] = system: MAPKAPK2; conditions: n = 1
[21] = concentration: 1 μM, replicates: in singlicate
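Also: KINOMEscan kinase panel screen.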

COc1cccc(NC(=O)NC2CCN(c3ccnc(Nc4cc(OC)c(OC)c(OC)c4)n3)C2)c1 (centres unmarked) [GSK1379763]
%Inh [1]: 14% | %Inh [2]: 21% | %Inh [3]: 34% | %Inh [4]: 2% | %Inh [5]: 43% | %Inh [6]: 0% | %Inh [7]: 62% | %Inh [8]: 0% | %Inh [9]: 25% | %Inh [10]: 23% | %Inh [11]: 0% | %Inh [12]: 80% | %Inh [13]: 3% | %Inh [14]: 0% | %Inh [15]: 39% | %Inh [16]: 0% | %Inh [17]: 12% | %Inh [18]: 56% | %Inh [19]: 81% | %Inh [20, 21]: 0%

CCn1c(-c2nonc2N)nc2c(C#CC(C)(C)O)ncc(OCCCCN)c21.O=C(O)C(F)(F)F.O=C(O)C(F)(F)F [GSK507274]
%Inh [1]: 0% | %Inh [2]: 0% | %Inh [3]: 0% | %Inh [4]: 0% | %Inh [5]: 0% | %Inh [6]: 45% | %Inh [7]: 0% | %Inh [8]: 0% | %Inh [9]: 0% | %Inh [10]: 88% | %Inh [11]: 3% | %Inh [12]: 100% | %Inh [13]: 90% | %Inh [14]: 81% | %Inh [15]: 53% | %Inh [16]: 0% | %Inh [17]: 0% | %Inh [18]: 7% | %Inh [19]: 35% | %Inh ([20]; 1 µM): 28%

Cn1cc(-c2ccc3c(c2)CCN3C(=O)Cc2cccc(Cl)c2)c2c(N)ncnc21 [GSK2606590]
%Inh [1]: 44% | %Inh [2]: 3% | %Inh [3]: 52% | %Inh [4]: 0% | %Inh [5]: 98.1% | %Inh [6]: 29% | %Inh [7]: 47% | %Inh [8]: 15% | %Inh [9]: 0% | %Inh [10]: 6% | %Inh [11]: 17% | %Inh [12]: 11% | %Inh [13]: 84% | %Inh [14]: 56% | %Inh [15]: 52% | %Inh [16]: 8% | %Inh [17]: 71% | %Inh [18]: 0% | %Inh [19]: 79% | %Inh [20, 21]: 19%

CN(c1ccc(NC(=O)Nc2cc(C(F)(F)F)ccc2F)cc1)c1ccnc(Nc2ccc(S(N)(=O)=O)cc2)n1 [GW809893]
%Inh [1]: 99.6% | %Inh [2]: 89% | %Inh [3]: 84% | %Inh [4]: 0% | %Inh [5]: 100% | %Inh [6]: 72% | %Inh [7]: 95.7% | %Inh [8]: 96.4% | %Inh [9]: 0% | %Inh [10]: 95.7% | %Inh [11]: 0% | %Inh [12]: 33% | %Inh [13]: 7% | %Inh [14]: 15% | %Inh [15]: 72% | %Inh [16]: 26% | %Inh [17]: 96.8% | %Inh [18]: 97.7% | %Inh [19]: 99.2% | %Inh [20, 21]: 0%

Cc1cccc(NC(=O)Nc2ccc(Oc3ncnc4ccn(C)c34)cc2)c1
%Inh [1]: 0% | %Inh [2]: 7% | %Inh [3]: 0% | %Inh [4]: 42% | %Inh [5]: 86% | %Inh [6]: 0% | %Inh [7]: 17% | %Inh [8]: 7% | %Inh [9]: 0% | %Inh [10]: 0% | %Inh [11]: 0% | %Inh [12]: 0% | %Inh [13]: 0% | %Inh [14]: 0% | %Inh [15]: 0% | %Inh [16]: 0% | %Inh [17]: 0% | %Inh [18]: 0% | %Inh [19]: 0% | %Inh [20, 21]: 0%

COc1ccc(CNC(=O)NC2CCN(c3ccnc(Nc4ccc(F)cc4)n3)CC2)cc1 [GSK1379788]
%Inh [1]: 8% | %Inh [2]: 0% | %Inh [3]: 0% | %Inh [4]: 4% | %Inh [5]: 0% | %Inh [6]: 0% | %Inh [7]: 1% | %Inh [8]: 0% | %Inh [9]: 25% | %Inh [10]: 24% | %Inh [11]: 0% | %Inh [12]: 4% | %Inh [13]: 0% | %Inh [14]: 0% | %Inh [15]: 0% | %Inh [16]: 0% | %Inh [17]: 0% | %Inh [18]: 2% | %Inh [19]: 0% | %Inh [20, 21]: 1%

CSc1cccc2c(-c3ccncn3)c(-c3ccc(F)cc3)nn12 [GW514786]
%Inh [1]: 20% | %Inh [2]: 11% | %Inh [3]: 0% | %Inh [4]: 0% | %Inh [5]: 0% | %Inh [6]: 34% | %Inh [7]: 0% | %Inh [8]: 0% | %Inh [9]: 20% | %Inh [10]: 0% | %Inh [11]: 21% | %Inh [12]: 14% | %Inh [13]: 0% | %Inh [14]: 0% | %Inh [15]: 0% | %Inh [16]: 0% | %Inh [17]: 0% | %Inh [18]: 2% | %Inh [19]: 0% | %Inh [20, 21]: 67%

CN(C)Cc1ccc(-c2ccc3c(Nc4ccc(Oc5ccccn5)cc4)ccnc3c2)o1 [GW567148]
%Inh [1]: 92.9% | %Inh [2]: 0% | %Inh [3]: 0% | %Inh [4]: 0% | %Inh [5]: 52% | %Inh [6]: 48% | %Inh [7]: 0% | %Inh [8]: 17% | %Inh [9]: 27% | %Inh [10]: 13% | %Inh [11]: 0% | %Inh [12]: 14% | %Inh [13]: 0% | %Inh [14]: 0% | %Inh [15]: 0% | %Inh [16]: 5% | %Inh [17]: 0% | %Inh [18]: 6% | %Inh [19]: 61% | %Inh [20, 21]: 3%

COc1ccc(-c2coc3ccc(-c4nnc(SCc5ccc(OC)c(C(F)(F)F)c5)o4)cc23)cc1
%Inh [1]: 0% | %Inh [2]: 25% | %Inh [3]: 12% | %Inh [4]: 0% | %Inh [5]: 24% | %Inh [6]: 0% | %Inh [7]: 27% | %Inh [8]: 0% | %Inh [9]: 0% | %Inh [10]: 22% | %Inh [11]: 0% | %Inh [12]: 0% | %Inh [13]: 10% | %Inh [14]: 0% | %Inh [15]: 0% | %Inh [16]: 0% | %Inh [17]: 0% | %Inh [18]: 6% | %Inh [19]: 0% | %Inh [20, 21]: 0%

Cc1ccc(F)c(C(=O)Nc2cccc(-c3nn4ccccc4c3-c3ccnc(Nc4cccc(F)c4)n3)c2)c1F [GSK361061]
%Inh [1]: 97.1% | %Inh [2]: 33% | %Inh [3]: 15% | %Inh [4]: 0% | %Inh [5]: 98.5% | %Inh [6]: 6% | %Inh [7]: 9% | %Inh [8]: 73% | %Inh [9]: 0% | %Inh [10]: 0% | %Inh [11]: 24% | %Inh [12]: 31% | %Inh [13]: 16% | %Inh [14]: 0% | %Inh [15]: 44% | %Inh [16]: 0% | %Inh [17]: 18% | %Inh [18]: 25% | %Inh [19]: 80% | %Inh [20, 21]: 23%
